Bioassay records from PubChem.
aSyn yeast inh – qHTS of alpha-syn Inhibitors | Yeast expressing alpha-synuclein, growth rescue, BacTiter-Glo, 24 h | Potency, µM (top dose mostly 46.1 µM), inactives show at the top dose growth rescue (activation), most hits filed as activators | 370,000 compounds, 0.14% hits; further: % of control where 0% means no effect; nearly all actives have a fitted effect of over 65% in size
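Rescue of yeast growth: cells expressing toxic alpha-synuclein, induced in galactose at OD600 0.02, incubated with compound 24 h at 30 C. ATP luminescence quantified growth; inhibitors of toxicity appear as activators.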
FUS yeast rescue – qHTS for Suppressors of FUS Proteinopathy: Primary screen using FUS-linked yeast assay. S. cerevisiae FUS-expressing, growth rescue, OD600, 24 h. Potency, µM (top dose mostly 76.6 µM), actives largely listed as activators. 390,000 compounds, 0.24% hits. AID 1347120, 2019;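 further: plate controls were DMSO vehicle for no effect and reference control for full effect; nearly all actives have a fitted effect of over 55% in size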
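Yeast expressing FUS under galactose induction, OD 0.005 in 2% galactose medium; compounds in a dilution series, 24 h at 30C. Growth rescue by absorbance at 600 nm; CP55940 positive control, DMSO negative.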
Abeta yeast res – qHTS for compounds that reverse cellular toxicity of Amyloid beta (A-beta) peptide in yeast: Primary Screen. yeast expressing A-beta42, growth rescue, OD600, 48 h; response scale: 0% DMSO, 100% iron-clioquinol control. Potency, µM (top dose mostly 46.1 µM), usual class: activators. 410,000 compounds, 0.063% hits; further: nearly all actives have a fitted effect of over 55% in size
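Yeast A-beta toxicity model in growth medium with pinned compounds, 48 h at 30 C; growth read as absorbance at 600 nm. Normalized to FeCl3/clioquinol equimolar mix (positive) and DMSO (negative).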
TDP-43 yeast inh – qHTS of TDP-43 Inhibitors; TDP-43 expressing yeast growth rescue, BacTiter-Glo, 24 h; Potency, µM (titrated, usually from 46.1 µM), without a hit: top-dose growth rescue (activation), hits mostly activators; 410,000 compounds, 1.8% hits; AID 652104, 2013; further: % of control where 0% means no effect; nearly all actives have a fitted effect of over 50% in size
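Yeast cells expressing TDP-43 under galactose induction are exposed to compounds for 24 hr at 30 deg C. BacTiter-Glo luminescence measures growth, so protective compounds score as activators.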
* marks the source's active call; other numbers are inactive results; i = inactive; ? = inconclusive; . = no result given; ! = not active in a repeat; [ ] = remark or other dose. Rows were chosen to be rich in hits. Some 2.1% of all compounds tested hit in one or more screens of this group. The call rests on the fitted dose curve; in most records, active means well fitted curve in the direction sought with a large enough effect; inconclusive means small, poorly fitted or top-dose-only effect, or another doubt; inactive means no such curve, though single readings can be large; an effect the other way counts as inactive or inconclusive. Potency means the concentration at half of the fitted maximal effect.

SMILES | aSyn yeast inh | FUS yeast rescue | Abeta yeast res | TDP-43 yeast inh
COc1ccc(C(=O)C(C)(C)NO)cc1 | ? | i | ? | 11µM*
Cc1cc(-c2ccc(C)c(S(=O)(=O)N3CCOc4ccc(Cl)cc43)c2)on1 | . | i | i | ?
O=C(CCl)c1ccc(O)c(O)c1 | -15% | . | . | .
COc1ccc(NC(=S)N2Cc3ccccc3-n3nncc3C2)c(OC)c1 | 0% | i | i | ?
COC(=O)C1=C(c2ccc(F)cc2F)C[C@@H]2CC[C@H]1N2C(=O)N1CCC(O)(c2ccc(Cl)cc2)CC1 | ? | ? | ? | 20µM*
CC(=O)NCC(N)C(=O)c1ccc(C)cc1 (configuration not stated) | 1% | . | . | .
COc1ccc(-c2noc(=O)n2Cc2cc(C)ccc2C)cc1 | 30% | i | i | 18µM*
Cc1cccc(OCCNc2ncccc2[N+](=O)[O-])c1 | 10% | i | i | ?
CC(Cc1ccc(OCC(=O)O)cc1)NCC(O)c1cccc(Cl)c1 (configuration not stated) | 3% | . | . | .
NC(=NCCC[C@H](N)C(=O)O)N[N+](=O)[O-] | -7% | . | . | .
O=C(c1ccc2c(c1)N(Cc1ccc(F)cc1)C(=O)c1ccccc1S2)N1CCC2(CC1)OCCO2 | . | i | i | 27%
CCCCn1c(O)c(C(CC)=NCc2ccc(F)cc2)c(=O)[nH]c1=O | 5% | ? | i | 22µM*
O=C(Nc1ccc2c(c1)OCCO2)c1cccn(Cc2cccc([N+](=O)[O-])c2)c1=O | . | i | i | -1%
O=C(C[C@H]1C=C[C@H](NC(=O)Nc2ccccc2F)[C@@H](CO)O1)NCc1ccc(-c2ccccc2)cc1 | ? | i | i | 17%
Brc1c(Br)c(Br)c2n[nH]nc2c1Br | -46% | . | . | .
C#CCOc1ccc2c(c1)c(C(C)=O)c(C)n2Cc1ccccc1 | -9% | i | i | 20µM*
COc1ccccc1C1Nc2ccccc2-n2c(-c3ccccc3)c3c(=O)n(C)c(=O)n(C)c3c21 (configuration not stated) | . | i | i | ?
O=C1NC(=O)C(=Cc2ccccc2OCCOc2ccc([N+](=O)[O-])cc2)C(=O)N1 | -18% | i | i | -73%
CCC(=NCCCn1ccnc1)c1c(O)n(Cc2ccccc2)c(=O)[nH]c1=O | -2% | i | i | 32µM*
CC1C(OC(=O)CCC(=O)NC(C)(C)CO)O[C@H]2OC3(C)CC[C@H]4[C@H](C)CCC1C24OO3 (some centres not stated) | -10% | i | i | 22µM*
CCC(=O)c1cn(Cc2ccccc2C#N)c2ccccc12 | 5% | i | i | 25µM*
Cc1ccc(-c2nc(CN3C(=O)CN=C(c4ccccc4)c4ccccc43)c(C)o2)cc1 | . | i | i | 5%[9.22 µM]
NN=C1C(Cl)=C(Cl)C(Cl)=C1Cl | 4% | i | i | 18µM*
CCOc1ccc(S(=O)(=O)NCCc2sc3nc(-c4ccc(C)cc4)nn3c2C)cc1 | . | i | i | ?
COCCCn1c(N)c(C(=O)Nc2ccccc2)c2nc3ccccc3nc21 | 15% | i | i | 8%
SMILES | aSyn yeast inh | FUS yeast rescue | Abeta yeast res | TDP-43 yeast inh
Nc1ccc2cc(Br)ccc2c1 | 8% | i | i | 35µM*
C=C(COC(=O)CCC(=O)O)CC1CC(O)[C@]2(C)OC3CC4OC5C[C@]6(C)O[C@]7(C)CCC8OC9C[C@]%10(C)OC%11C(C)=CC(=O)OC%11CC%10OC9C[C@@H](C)C8OC7CC6O[C@]5(C)C/C=C\C4OC3CC2O1 (some centres not stated) | -1% | 7.1µM* | i | 14%
CC(=O)C1CCC2C3C(N4CC4)CC4=CC(=O)CCC4(C)C3CCC12C (configuration not stated) | 0% | . | i | 12%
C[C@]12Cc3cn4c(nc3C=C1CCC1C2CC[C@@]2(C)[C@H]1CC[C@@]2(O)C#N)nc1ccccc14 (some centres not stated) | 19% | . | . | .
O=c1[nH]/c(=C\c2ccc(N(CCCl)CCCl)cc2)c(=O)[nH]/c1=C\c1ccc(N(CCCl)CCCl)cc1 | -1% | . | . | .
COC1=C(C)C(=O)c2c(c(COC(N)=O)c3n2C[C@@H]2[C@@H]3N2C)C1=O (some centres not stated) | 0% | . | . | .
CC(C)(C)C(=O)C(Oc1ccc(Cl)cc1)n1cncn1 (configuration not stated) | ? | i | i | 11µM*
C=CCOC(=O)COc1cc(C)cc2oc(=O)c3c(c12)CCC3 | 0% | ? | i | 14µM*
COc1ccc(C(=O)C23CN4CN(CN(C4)C2)C3)cc1 | -9% | i | i | -23%
Cc1ccc2c(c1)NP(=S)(Oc1ccccc1)N2 (configuration not stated) | ? | i | i | 35µM*
CCC(C)C1NC(=O)C2CCCN2C(=O)C(CC(C)C)OC(=O)CCNC(=O)C(C)N(C)C(=O)C(C(C)C)N(C)C1=O (configuration not stated) | -3% | . | i | -15%
CC(=O)c1cn(CCCOc2ccccc2)c2ccccc12 | 14% | i | i | 11µM*
Cc1cccc(OCCn2c(=O)oc3ccc(C)cc32)c1 | 1% | i | i | 14µM*
COc1ccc(C(=O)Nc2ccc(Cl)cc2C(=O)c2ccccc2)c(OC)c1 | . | ? | i | 14%
Nc1ccc(Br)cc1 | 0% | i | i | -14%
Cc1cc(/C=C/c2ccnc3ccccc23)ccc1N(CCCl)CCCl | 3% | . | . | .
N#CSCC(=O)N1c2ccccc2CCc2ccccc21 | 0% | . | ? | 18µM*
COc1ccc(CNC(=O)c2cnn3c(C)c(Cc4ccc(F)cc4)c(C)nc23)cc1 | . | i | i | ?
Cc1c(C)c2c(OCC(=O)N[C@@H](C)C(=O)O)cc3c(c2oc1=O)CCC(C)(C)O3 | 0% | i | i | ?
NCC(=O)c1ccc2ccccc2c1 | -2% | . | . | .
O=C1c2ccccc2S(=O)(=O)c2cc(C(=O)N3CCN(c4c(Cl)cncc4Cl)CC3)ccc21 | 0% | 20µM* | i | 13µM*
Cc1c(C(c2ccc(Cl)cc2Cl)c2c(O)c3ccccc3oc2=O)c(=O)n(-c2ccccc2)n1C (configuration not stated) | 3% | i | i | 10µM*
COc1ccc(/C=N/N=C(/N)N[N+](=O)[O-])c(OC)c1 | 1% | i | i | 14%
O=C1c2ccccc2-n2nncc2C2c3cc(Br)ccc3CCN12 (configuration not stated) | -3% | i | i | 35µM*
